About 6,200 (11%) of roughly 59,000 compounds were called active. About 9% were inconclusive and are not listed. This is one part of a sample in which actives are shown more often than they occur. Rule as the data show it: active = max dye-equivalent concentration above about 10 nM; inconclusive = mostly about 1.1 nM to 9.6 nM; inactive = weaker than that.
Assay: qHTS Assay for Spectroscopic Profiling in 4-MU Spectral Region
Settings: compound autofluorescence, 340/450 nm, 4-MU equivalents; stronger effect = higher value
Excerpt: NIH Molecular Libraries Screening Centers Network [MLSCN] NIH Chemical Genomics Center [NCGC] […] Occasionally, the artifactual effect may originate from the compounds own spectral or other biophysical properties which generally tend to track its assay concentration. Pre-screening/profiling the library with respect to the compounds spectral properties should help one exclude false positives early on. While the most informative fluorescent profiling data set is obtained by performing a full excitation and emission scan of each well by using a monochromator-based plate reader, such an approach is practical only on a very limited scale as scanning each well requires long time. An alternative approach, applied here, is to perform plate reader scans using selected excitation and emission wavelength pairs to generate a multidimensional relational database that correlates compound concentration and the respective relative fluorescence intensity at a given wavelength set. A standard curve of 4-methylumbelliferone (4-MU) present on each plate as six-point concentration series, was used to compute a normalized fluorescence response, termed dye-equivalent concentration, for each compound at each concentration.
NCGC Assay Protocol Summary: Buffer: 100 mM Tris buffer, pH 8.0 Dye standard plate: The wells in columns 1 through 4 of a Kalypsys polypropylene 1536-well compound plate were filled with standard solutions of fluorophore corresponding to the spectral region of interest. Solutions of 4-MU were placed in the following wells: A1, B1: 3 mM, A2, B2: 300 uM, A3, B3: 30 uM, A4, B4: zero (DMSO), C1, D1: 3 uM, C2, D2: 900 nM, C3, D3: 300 nM, C4, D4: zero (DMSO). Assay Steps: Six uL of buffer were dispensed to 1536-well Greiner black plates. Compounds and dye standards (23 nL) were transferred via Kalypsys PinTool. The plates were incubated for 15 min at room temperature, and then read on ViewLux (Perkin-Elmer) High-throughput CCD imager using 340 nm and 450 nm excitation and emission filter set. Keywords: NIH Roadmap, MLSCN, MLI, MLSMR, qHTS, NCGC, Fluorescent Profiling, 4MU, 4-MU

Max dye-equivalent concentration, active:
O=c1c(-c2cc(F)cc(F)c2)nc2cnc(Oc3ccccc3)nc2n1C[C@H]1CCCO1 12 nM
CC(C)c1nc(N2CCOCC2)c(C#N)c2c1COC(C)(C)C2 140 nM
COC(=O)Nc1nc2ccc(Sc3ccccc3)cc2[nH]1 14 nM
COC(=O)c1ccc(C2C3=C(Nc4nnnn42)c2ccccc2OC3)cc1 (stereo not given) 59 nM
FC(F)(F)c1cc(-c2cccs2)nc(NCc2ccco2)n1 20 nM
CC(=O)Oc1ccc2c(C)c(CC(C)O)c(=O)oc2c1 (stereo not given) 15000 nM
COC(=O)c1c(NC(=O)c2cccs2)sc2c1CCCC2 90 nM
O=C(OC1CCOC1=O)c1ccc(-c2nc3ccccc3s2)s1 (stereo not given) 550 nM

Max dye-equivalent concentration, inactive:
CC(C)COC(=O)c1ccc(NC(=O)C2C3C=CC(C3)C2C(=O)O)cc1 (stereo not given)
CCOC(=O)c1csc(NC(=O)c2ccc(S(=O)(=O)N3CCCC3)cc2)n1
COCCCNC(=O)c1ccc2c(c1)ncn2-c1ccccc1OC
CC(=O)CSc1nnc(CSc2ncccn2)n1C1CCCCC1
O=C(c1ccco1)N1CCC2(CC1)CN(c1ncccn1)C2
CCCCN(C)C(=O)C1CCN(Cc2ccccn2)CC1
Nc1ncc(-c2cc3ccccc3oc2=O)s1
O=C(O)CN1C(=O)CC(Cc2ccccc2)C1=O (stereo not given)
CCc1nnc(NC(=O)c2c(O)c3c([nH]c2=O)CCCC3)s1
COC(=O)c1[nH]c2ccccc2c1NS(=O)(=O)c1ccc(OC)cc1OC
Cc1ccc(NC(=O)CCNS(=O)(=O)c2ccc3c(c2)oc(=O)n3C)cc1C
COC(=O)CNS(=O)(=O)c1ccc(Cc2ccc(S(=O)(=O)NCC(=O)OC)cc2)cc1
O=C(c1ccc([N+](=O)[O-])cc1)[C@@H](Br)[C@@H](Br)c1ccnc2ccccc12
COc1cccc(Nc2ncc3ncc(=O)n(C4CC4)c3n2)c1
COC(=O)c1cccc(NC(=O)CN2CCC(NC(=O)c3cc(OC)c(OC)c(OC)c3)CC2)c1
O=C(O)CCC(=O)N(Cc1cccs1)Cc1cccs1
O=c1c2cc3c(=O)n(CC4CCCO4)c(=O)c3cc2c(=O)n1CC1CCCO1 (stereo not given)
COc1cc(NC(=O)N2CCOCC2)cc(OC)c1
CCOC(=O)CN(C(=O)CN1CCOCC1)c1ccc(Br)cc1
CCN(CC)S(=O)(=O)c1cccc(C(=O)NCC(=O)OCC(=O)NCc2ccccc2)c1
COc1cccc(NC(=O)c2ccccc2SC)c1
Cc1ccn2cc(-c3nonc3C)cc2c1

From PubChem BioAssay AID589 (National Center for Advancing Translational Sciences (NCATS), 2007)
